± gives the standard deviation.
Tested on: MILI (PIWIL2) piRISC loaded with L1MC piRNA (26 nt)
Assay: pre-steady-state target cleavage rate (min^-1); guide: L1MC piRNA 5'p-UAACUAAAUACUAUGCAAGCUGUAGG; MIWI and MILI are mouse PIWI proteins and EfPiwi is from a freshwater sponge; tags in brackets are library labels; higher = faster piRNA-guided slicing of the target
In short: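 The method was Cleave-'n-Seq, in which uncleaved targets from a transcribed, DNA-blocked target RNA library were sequenced after exposure to active affinity-purified piRISC carrying one synthetic guide, with or without GTSF1 partner protein. Reactions contained 0.1 nM library, 1 nM piRISC and, where present, 500 nM GTSF1 in HEPES–potassium acetate buffer at 33 °C for 0–8 or 0–960 min. Reads were normalised to depth and to weakly complementary targets, three trials were pooled, and k3 was capped at 0.0001 min^-1. The pre-steady-state cleavage rate came from a burst-and-steady-state fit.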

[1] = auxiliary factor: 500 nM mouse GTSF1
[2] = auxiliary factor: none (no GTSF1)

Row | Sequence | pre-steady-state target cleavage rate [1] | pre-steady-state target cleavage rate [2]
1 | UCCUGGAUGAGCUUGCAAGUAUUUAGUUA | 0.0177 ± 0.0056 | 0.00379 ± 0.0026
2 | UCCUGGAUGUCGAUGCAUAGUACUUUAGUUA | 0.0153 ± 0.0039 | 0.00479 ± 0.0029
3 | UCCUGGAUGUCGUUGCUUAGUAUUUAGUUA | 0.0857 ± 0.011 | 0.00861 ± 0.002
4 | UCCUGGAUGUGCUUGCAAUGUAUUUAGUUA | 0.0104 ± 0.005 | 0.0111 ± 0.0028
5 | UCCUGGAUCAGCUUGGUUAGUAUUUAGUUA | 0.209 ± 0.016 | 0.0137 ± 0.0033
6 | UCCUGGAUGAGCUUGCAUUGUAUAUAGUUA | 0.0992 ± 0.012 | 0.00388 ± 0.0029
7 | UCCUGGAUGUCCUUACAUAGUAUUUAGUUA | 0.0839 ± 0.012 | 0.00844 ± 0.002
8 | UCCUGGUACAGCUACCAUAGUAUUUAGUAA | 0.28 ± 0.04 | 0.00528 ± 0.0023
9 | UCCUGGAUGUCGUUGCUUAGUAUAUAGUUA | 0.0611 ± 0.014 | 0.0122 ± 0.0029
10 | UCCUCCUACAGCUUGCAUAGUUUUUAGUUA | 0.0632 ± 0.011 | 0.00455 ± 0.0023
11 | UCCUGGAUGUCGAUGCAUGGUAUUUAGUUA | 0.0229 ± 0.0078 | 0.00372 ± 0.0028
12 | UCCUGGUACACGUUGCAUAGUAUUUAGUUA | 0.19 ± 0.045 | 0.0113 ± 0.0051
13 | UCCUGGUACAGGAAGCAUAGUAUUUAGUAA | 0.167 ± 0.023 | 0.00332 ± 0.0019
14 | UCCUGGAUCAGCUUGGAUAGUUUUUAGUUA | 0.0521 ± 0.0089 | 0.00364 ± 0.0024
15 | UCCUGGUACAGCAUGCUUAGUAUUUAGUUA | 0.208 ± 0.025 | 0.0118 ± 0.0026
16 | UCCUGGAUCAGCUUGCAUAGUUUAUAGUUA | 0.0204 ± 0.008 | 0.00545 ± 0.0025
17 | UCCUGGUACAGCUUGCAUAGUCAUUUAGUUA | 0.0147 ± 0.0072 | 0.00451 ± 0.0041
18 | UCCUGGAUGUGGUUGCUUAGUAUUUAGUUA | 0.107 ± 0.02 | 0.0132 ± 0.0037
19 | UCCUGGAUGUGCUUGCAUAGUAAUUUAGUUA | 0.0286 ± 0.01 | 0.0056 ± 0.0026
20 | UCCUGGAUGUCCUUGGUUAGUAUUUAGUUA | 0.0867 ± 0.022 | 0.00681 ± 0.0022

Row | Sequence | pre-steady-state target cleavage rate [1] | pre-steady-state target cleavage rate [2]
21 | UCCUGGAUGUGCUUGCUUACUAUUUAGUUA | 0.0117 ± 0.005 | 0.00477 ± 0.0024
22 | UCCUGGUACACGAUGCAUAGUAUUUAGUUA | 0.252 ± 0.058 | 0.00395 ± 0.0035
23 | UCCUGGAACAGCUAGCAUAGUUUUUAGUUA | 0.0448 ± 0.0092 | 0.00311 ± 0.0024
24 | UCCUGGAUGUGCAUGCAUAGUAUUUAGUAA | 0.121 ± 0.017 | 0.00467 ± 0.0026
25 | UCCUGGAUGUCGUUGGCAUAGUAUUUAGUUA | 0.0621 ± 0.015 | 0.0049 ± 0.003
26 | UCCUGGUACAGCUUGCAUAGUUAUUUAGUUA | 0.0143 ± 0.0076 | 0.00549 ± 0.0044
27 | UCCUGGUACAGCUUGCAUAGCAUUUAGUUA | 0.117 ± 0.03 | 0.00488 ± 0.0026
28 | UCCUGGAUGAGGUUGCAUUGUAUUUAGUUA | 0.0484 ± 0.01 | 0.00431 ± 0.0027
29 | UCCUGGAUGUCGUUGCAAAGUAUAUAGUUA | 0.0166 ± 0.0054 | 0.00471 ± 0.0027
30 | UCCUGGAACAGCUUGCAUAGUGAUUUAGUUA | 0.0178 ± 0.007 | 0.00499 ± 0.0023
31 | UCCUGGUAGUGCUUGCAUAGUAUUUAGUAA | 0.191 ± 0.032 | 0.00505 ± 0.0031
32 | UCCUGGAUGAGCUUGGUAAGUAUUUAGUUA | 0.009 ± 0.0036 | 0.00405 ± 0.0023
33 | UCCUGGAUGUGCUUCCUUAGUAUUUAGUUA | 0.0394 ± 0.0077 | 0.00557 ± 0.0022
34 | UCCUGGAUGUGGUUGCAUACUAUUUAGUUA | 0.0175 ± 0.0072 | 0.00525 ± 0.0036
35 | UCCUGGAUGUGGUUGGAUAGUAUUUAGUUA | 0.109 ± 0.019 | 0.00858 ± 0.0028
36 | UCCUGGUACAGCUUGCAUAGUAUUUCAGUUA | 0.21 ± 0.078 | 0.00397 ± 0.0039
37 | UCCUGGAUGUGCUAGCAUAGUUUUUAGUUA | 0.0108 ± 0.0046 | 0.00466 ± 0.0027
38 | UCCUGGAUCAGUUUGCAUAGUAUUUAGUUA | 0.24 ± 0.02 | 0.0104 ± 0.0027
39 | UCCUGGAUGUCGUAGCAUAGUAUAUAGUUA | 0.0653 ± 0.016 | 0.0048 ± 0.0023
40 | UCCUGGAUGUCGUUGCAUAGUAUUUGGUUA | 0.145 ± 0.031 | 0.00722 ± 0.003

Row | Sequence | pre-steady-state target cleavage rate [1] | pre-steady-state target cleavage rate [2]
41 | UCCUGGAUGUCGUGGCAUAGUAUUUAGUUA | 0.0441 ± 0.011 | 0.00558 ± 0.0029
42 | UCCUGGAUGUCCUUGAAUAGUAUUUAGUUA | 0.122 ± 0.023 | 0.011 ± 0.0029
43 | UCCUGGAUGUCGAAGCAUAGUGUUUAGUUA | 0.0115 ± 0.0044 | 0.00454 ± 0.0019
44 | UCCUGGAUCAGCAUGCAUAGUAUUUUGUUA | 0.16 ± 0.021 | 0.00405 ± 0.0024
45 | UCCUGGAUGAGCUUGCUUUGUAUUUAGUUA | 0.0408 ± 0.01 | 0.00403 ± 0.0028
46 | UCCUGGAUGUCCUAGCAUAGUAUUAAGUUA | 0.0366 ± 0.0077 | 0.00287 ± 0.0022
47 | UCCUUCUACAGCUUGCAUAGUAUUUAGUUA | 0.3 ± 0.015 | 0.0105 ± 0.0029
48 | UCCUGGAUGUCCUUGCAUUGUAUAUAGUUA | 0.0803 ± 0.022 | 0.00438 ± 0.0024
49 | UCCUGGAUCAGCUUGCAUAGUUAUUUAGUUA | 0.00888 ± 0.004 | 0.00454 ± 0.0027
50 | UCCUGGAUGUCCUUGCAUAGUAAAUAGUUA | 0.034 ± 0.0081 | 0.00497 ± 0.0022
51 | UCCUGGAUGUCGUUGCUUAGUUUUUAGUUA | 0.00856 ± 0.0044 | 0.00646 ± 0.0025
52 | UCCUGGAUGUCGAUGCAUAGUAUCUAGUUA | 0.0915 ± 0.017 | 0.00396 ± 0.0023
53 | UCCUGGAUGUCGAAGCAUAGUAGUUUAGUUA | 0.00907 ± 0.0034 | 0.00276 ± 0.0022
54 | UCCUCCUACAGCUUGCAUAGUAUUUUCUAA | 0.143 ± 0.028 | 0.00357 ± 0.0031
55 | UCCUGGAUGUCGUUGCAUAGUAUUAUAGUUA | 0.173 ± 0.03 | 0.00429 ± 0.0034
56 | UCCUGGAUCUGCUUGCAUAGUAUUAAGUUA | 0.204 ± 0.019 | 0.00478 ± 0.0026
57 | UCCUGGAUGAGCUUGCAUAGUUUUUUGUUA | 0.0139 ± 0.0061 | 0.00346 ± 0.003
58 | UCCUGGAUGUCCUAGCAUAGUAAUUAGUUA | 0.0282 ± 0.01 | 0.00305 ± 0.0025
59 | UCCUGCUACAGCUUGCAAUCUAUUUAGUUA | 0.0303 ± 0.0068 | 0.00243 ± 0.0019
60 | UCCUCCUACAGCUUGCAUAGUUUUAGUUA | 0.0249 ± 0.0085 | 0.0026 ± 0.0026
